# ChEMBL document CHEMBL1961873, “Compounds: GSK PKIS; Assays: Nanosyn kinase panel” (2012)
# Tests used:
# [1] = biological target: T1, Serine/threonine-protein kinase Nek9 (Homo sapiens) (UniProt Q8TD19); details: at 1 µM;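 also: each value is a mean percent inhibition of NEK9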
# T1 sequence (whole entry): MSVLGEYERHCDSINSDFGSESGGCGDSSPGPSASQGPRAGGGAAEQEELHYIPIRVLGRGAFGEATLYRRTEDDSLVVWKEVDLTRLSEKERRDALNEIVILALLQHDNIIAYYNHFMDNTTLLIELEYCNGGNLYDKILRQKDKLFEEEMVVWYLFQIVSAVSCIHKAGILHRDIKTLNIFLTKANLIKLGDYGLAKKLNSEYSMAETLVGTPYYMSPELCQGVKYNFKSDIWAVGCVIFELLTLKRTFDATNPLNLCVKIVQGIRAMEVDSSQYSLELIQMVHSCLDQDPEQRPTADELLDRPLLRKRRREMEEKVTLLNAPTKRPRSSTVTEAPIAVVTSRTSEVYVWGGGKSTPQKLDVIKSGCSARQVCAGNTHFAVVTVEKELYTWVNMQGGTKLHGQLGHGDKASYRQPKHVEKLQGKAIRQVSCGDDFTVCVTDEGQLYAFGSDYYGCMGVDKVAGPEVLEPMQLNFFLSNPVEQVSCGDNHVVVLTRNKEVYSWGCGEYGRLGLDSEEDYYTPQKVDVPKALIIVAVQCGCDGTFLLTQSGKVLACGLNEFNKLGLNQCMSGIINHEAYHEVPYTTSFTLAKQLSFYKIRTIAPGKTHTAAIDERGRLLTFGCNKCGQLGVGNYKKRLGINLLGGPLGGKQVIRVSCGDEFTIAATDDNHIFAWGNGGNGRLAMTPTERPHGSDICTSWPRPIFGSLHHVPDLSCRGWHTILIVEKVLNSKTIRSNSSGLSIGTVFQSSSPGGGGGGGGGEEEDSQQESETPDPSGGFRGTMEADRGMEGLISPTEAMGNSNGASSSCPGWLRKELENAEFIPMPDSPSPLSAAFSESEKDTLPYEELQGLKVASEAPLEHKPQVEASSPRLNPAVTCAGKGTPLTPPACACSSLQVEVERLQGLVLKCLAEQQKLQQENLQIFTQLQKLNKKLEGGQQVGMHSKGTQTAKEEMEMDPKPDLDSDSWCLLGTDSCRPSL
# [2] = biological target: Serine/threonine-protein kinase PLK1 (Homo sapiens) (UniProt P53350); details: at 0.1 µM
# [3] = biological target: Serine/threonine-protein kinase PLK1 (Homo sapiens) (UniProt P53350); details: at 1 µM
# [4] = biological target: T2, Dual specificity protein kinase TTK (Homo sapiens) (UniProt P33981); details: at 0.1 µM
# T2 sequence (whole entry): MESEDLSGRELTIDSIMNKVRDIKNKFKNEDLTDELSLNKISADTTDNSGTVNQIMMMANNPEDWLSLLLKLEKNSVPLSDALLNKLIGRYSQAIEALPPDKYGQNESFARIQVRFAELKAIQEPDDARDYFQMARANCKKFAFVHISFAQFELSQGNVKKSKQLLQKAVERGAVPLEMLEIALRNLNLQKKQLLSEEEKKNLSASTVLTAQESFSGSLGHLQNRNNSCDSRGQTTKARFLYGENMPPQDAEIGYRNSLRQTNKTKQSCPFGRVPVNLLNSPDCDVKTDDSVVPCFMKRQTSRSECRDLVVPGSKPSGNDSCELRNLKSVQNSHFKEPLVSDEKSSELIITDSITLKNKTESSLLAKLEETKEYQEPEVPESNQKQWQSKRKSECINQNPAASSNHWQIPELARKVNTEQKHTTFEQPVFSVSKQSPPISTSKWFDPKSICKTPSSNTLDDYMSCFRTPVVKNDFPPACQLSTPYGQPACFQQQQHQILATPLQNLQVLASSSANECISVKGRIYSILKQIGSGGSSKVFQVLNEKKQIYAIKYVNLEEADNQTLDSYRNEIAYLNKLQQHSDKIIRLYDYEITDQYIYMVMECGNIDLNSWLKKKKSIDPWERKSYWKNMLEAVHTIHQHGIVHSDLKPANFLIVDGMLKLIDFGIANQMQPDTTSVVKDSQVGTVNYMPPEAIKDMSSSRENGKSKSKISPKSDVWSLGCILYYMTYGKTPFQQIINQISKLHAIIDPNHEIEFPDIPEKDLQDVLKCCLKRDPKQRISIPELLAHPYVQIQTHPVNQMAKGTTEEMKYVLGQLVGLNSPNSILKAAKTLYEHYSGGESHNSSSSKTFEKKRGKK
# [5] = tested on: T3, Receptor-type tyrosine-protein kinase FLT3 (Homo sapiens), P36888 [D835Y]; details: at 1 µM
# T3 sequence (whole entry): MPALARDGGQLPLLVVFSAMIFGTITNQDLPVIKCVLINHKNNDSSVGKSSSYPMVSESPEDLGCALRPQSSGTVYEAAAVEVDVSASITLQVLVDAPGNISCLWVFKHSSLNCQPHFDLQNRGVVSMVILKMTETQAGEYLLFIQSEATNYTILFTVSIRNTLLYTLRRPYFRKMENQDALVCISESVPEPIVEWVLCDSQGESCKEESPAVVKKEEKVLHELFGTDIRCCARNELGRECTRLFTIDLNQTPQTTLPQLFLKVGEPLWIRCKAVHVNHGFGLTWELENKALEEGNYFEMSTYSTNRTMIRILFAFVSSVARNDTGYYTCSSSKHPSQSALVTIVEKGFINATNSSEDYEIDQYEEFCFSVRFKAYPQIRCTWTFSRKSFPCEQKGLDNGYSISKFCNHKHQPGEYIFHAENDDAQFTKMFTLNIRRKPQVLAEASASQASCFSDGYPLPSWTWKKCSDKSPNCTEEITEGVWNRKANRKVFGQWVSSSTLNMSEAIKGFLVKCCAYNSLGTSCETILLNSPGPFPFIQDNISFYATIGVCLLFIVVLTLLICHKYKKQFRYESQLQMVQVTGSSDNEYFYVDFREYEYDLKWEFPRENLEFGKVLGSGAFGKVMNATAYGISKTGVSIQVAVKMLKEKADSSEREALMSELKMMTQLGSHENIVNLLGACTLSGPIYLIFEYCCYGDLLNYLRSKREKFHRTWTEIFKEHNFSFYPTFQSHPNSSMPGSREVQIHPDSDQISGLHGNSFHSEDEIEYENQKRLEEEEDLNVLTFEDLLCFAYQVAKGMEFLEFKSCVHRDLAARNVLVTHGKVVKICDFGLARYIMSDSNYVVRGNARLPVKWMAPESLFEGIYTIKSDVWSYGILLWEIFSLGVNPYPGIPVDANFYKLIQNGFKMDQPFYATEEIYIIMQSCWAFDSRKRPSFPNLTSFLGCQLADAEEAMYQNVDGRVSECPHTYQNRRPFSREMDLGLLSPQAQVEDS
# [6] = biological target: Vascular endothelial growth factor receptor 3 (Homo sapiens) (UniProt P35916); details: at 0.1 µM
# [7] = biological target: Vascular endothelial growth factor receptor 3 (Homo sapiens) (UniProt P35916); details: at 1 µM
# [8] = biological target: Macrophage colony-stimulating factor 1 receptor (Homo sapiens) (UniProt P07333); details: at 0.1 µM
# [9] = biological target: Macrophage colony-stimulating factor 1 receptor (Homo sapiens) (UniProt P07333); details: at 1 µM
# [10] = biological target: Tyrosine-protein kinase Fyn (Homo sapiens) (UniProt P06241); details: at 0.1 µM
# Chain of Tyrosine-protein kinase Fyn (Homo sapiens) (P06241 2-537 limits assumed): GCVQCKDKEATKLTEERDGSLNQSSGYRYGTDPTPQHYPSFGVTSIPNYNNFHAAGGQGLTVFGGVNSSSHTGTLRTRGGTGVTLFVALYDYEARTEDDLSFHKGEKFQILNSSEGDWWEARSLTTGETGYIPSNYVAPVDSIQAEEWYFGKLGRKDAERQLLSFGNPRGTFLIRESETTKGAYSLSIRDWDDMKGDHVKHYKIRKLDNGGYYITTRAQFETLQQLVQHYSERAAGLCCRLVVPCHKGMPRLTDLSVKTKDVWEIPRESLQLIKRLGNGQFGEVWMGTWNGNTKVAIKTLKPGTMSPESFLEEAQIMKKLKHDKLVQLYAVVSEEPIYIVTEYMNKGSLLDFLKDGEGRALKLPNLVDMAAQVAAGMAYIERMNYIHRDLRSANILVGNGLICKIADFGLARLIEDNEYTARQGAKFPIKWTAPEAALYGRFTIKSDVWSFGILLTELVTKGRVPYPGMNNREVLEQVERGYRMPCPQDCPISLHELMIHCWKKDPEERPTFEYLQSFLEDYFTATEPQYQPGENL
# Chain of Macrophage colony-stimulating factor 1 receptor (Homo sapiens) (P07333 whole entry): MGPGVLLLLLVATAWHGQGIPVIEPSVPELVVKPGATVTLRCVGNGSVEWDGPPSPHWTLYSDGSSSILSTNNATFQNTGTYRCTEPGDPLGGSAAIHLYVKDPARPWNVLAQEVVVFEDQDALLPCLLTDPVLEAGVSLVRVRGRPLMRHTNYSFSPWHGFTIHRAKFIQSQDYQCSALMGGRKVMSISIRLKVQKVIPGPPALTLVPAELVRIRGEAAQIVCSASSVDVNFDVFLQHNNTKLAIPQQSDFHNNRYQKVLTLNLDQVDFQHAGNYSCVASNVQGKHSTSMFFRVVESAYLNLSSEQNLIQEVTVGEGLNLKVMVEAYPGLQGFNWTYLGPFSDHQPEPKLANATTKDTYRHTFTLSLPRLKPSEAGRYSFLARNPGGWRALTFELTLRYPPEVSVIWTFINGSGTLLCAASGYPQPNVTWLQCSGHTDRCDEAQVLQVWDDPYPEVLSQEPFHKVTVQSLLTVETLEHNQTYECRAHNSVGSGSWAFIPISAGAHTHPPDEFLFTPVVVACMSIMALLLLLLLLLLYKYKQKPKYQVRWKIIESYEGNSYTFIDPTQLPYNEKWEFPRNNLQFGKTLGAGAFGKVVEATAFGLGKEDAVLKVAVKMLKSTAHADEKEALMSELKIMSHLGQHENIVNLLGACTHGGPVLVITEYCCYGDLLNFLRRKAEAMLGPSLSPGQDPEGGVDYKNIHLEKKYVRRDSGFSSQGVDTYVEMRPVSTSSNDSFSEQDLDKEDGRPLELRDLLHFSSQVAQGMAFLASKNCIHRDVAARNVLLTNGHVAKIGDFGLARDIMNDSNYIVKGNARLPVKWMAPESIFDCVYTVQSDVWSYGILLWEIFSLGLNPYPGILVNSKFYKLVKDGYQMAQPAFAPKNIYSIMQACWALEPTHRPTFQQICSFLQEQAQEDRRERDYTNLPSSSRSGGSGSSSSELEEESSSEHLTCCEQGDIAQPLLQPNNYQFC
# Chain of Serine/threonine-protein kinase PLK1 (Homo sapiens) (P53350 whole entry): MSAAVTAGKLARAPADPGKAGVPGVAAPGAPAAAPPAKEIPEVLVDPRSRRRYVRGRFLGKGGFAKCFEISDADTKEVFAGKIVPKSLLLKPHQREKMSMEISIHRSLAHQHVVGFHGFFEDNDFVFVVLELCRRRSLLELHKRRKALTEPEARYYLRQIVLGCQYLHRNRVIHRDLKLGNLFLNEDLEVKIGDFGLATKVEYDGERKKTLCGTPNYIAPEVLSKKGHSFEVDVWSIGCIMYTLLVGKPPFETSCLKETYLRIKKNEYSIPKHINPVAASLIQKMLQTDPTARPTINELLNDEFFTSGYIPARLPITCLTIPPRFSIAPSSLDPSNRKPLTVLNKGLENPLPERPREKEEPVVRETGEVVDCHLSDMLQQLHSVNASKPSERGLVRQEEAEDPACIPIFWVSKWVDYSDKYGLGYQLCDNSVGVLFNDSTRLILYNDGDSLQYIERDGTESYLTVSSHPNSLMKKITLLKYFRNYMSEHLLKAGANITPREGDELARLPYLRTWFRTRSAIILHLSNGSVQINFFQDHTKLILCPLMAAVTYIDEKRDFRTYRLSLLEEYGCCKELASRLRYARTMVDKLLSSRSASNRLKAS
# Chain of Vascular endothelial growth factor receptor 3 (Homo sapiens) (P35916 whole entry): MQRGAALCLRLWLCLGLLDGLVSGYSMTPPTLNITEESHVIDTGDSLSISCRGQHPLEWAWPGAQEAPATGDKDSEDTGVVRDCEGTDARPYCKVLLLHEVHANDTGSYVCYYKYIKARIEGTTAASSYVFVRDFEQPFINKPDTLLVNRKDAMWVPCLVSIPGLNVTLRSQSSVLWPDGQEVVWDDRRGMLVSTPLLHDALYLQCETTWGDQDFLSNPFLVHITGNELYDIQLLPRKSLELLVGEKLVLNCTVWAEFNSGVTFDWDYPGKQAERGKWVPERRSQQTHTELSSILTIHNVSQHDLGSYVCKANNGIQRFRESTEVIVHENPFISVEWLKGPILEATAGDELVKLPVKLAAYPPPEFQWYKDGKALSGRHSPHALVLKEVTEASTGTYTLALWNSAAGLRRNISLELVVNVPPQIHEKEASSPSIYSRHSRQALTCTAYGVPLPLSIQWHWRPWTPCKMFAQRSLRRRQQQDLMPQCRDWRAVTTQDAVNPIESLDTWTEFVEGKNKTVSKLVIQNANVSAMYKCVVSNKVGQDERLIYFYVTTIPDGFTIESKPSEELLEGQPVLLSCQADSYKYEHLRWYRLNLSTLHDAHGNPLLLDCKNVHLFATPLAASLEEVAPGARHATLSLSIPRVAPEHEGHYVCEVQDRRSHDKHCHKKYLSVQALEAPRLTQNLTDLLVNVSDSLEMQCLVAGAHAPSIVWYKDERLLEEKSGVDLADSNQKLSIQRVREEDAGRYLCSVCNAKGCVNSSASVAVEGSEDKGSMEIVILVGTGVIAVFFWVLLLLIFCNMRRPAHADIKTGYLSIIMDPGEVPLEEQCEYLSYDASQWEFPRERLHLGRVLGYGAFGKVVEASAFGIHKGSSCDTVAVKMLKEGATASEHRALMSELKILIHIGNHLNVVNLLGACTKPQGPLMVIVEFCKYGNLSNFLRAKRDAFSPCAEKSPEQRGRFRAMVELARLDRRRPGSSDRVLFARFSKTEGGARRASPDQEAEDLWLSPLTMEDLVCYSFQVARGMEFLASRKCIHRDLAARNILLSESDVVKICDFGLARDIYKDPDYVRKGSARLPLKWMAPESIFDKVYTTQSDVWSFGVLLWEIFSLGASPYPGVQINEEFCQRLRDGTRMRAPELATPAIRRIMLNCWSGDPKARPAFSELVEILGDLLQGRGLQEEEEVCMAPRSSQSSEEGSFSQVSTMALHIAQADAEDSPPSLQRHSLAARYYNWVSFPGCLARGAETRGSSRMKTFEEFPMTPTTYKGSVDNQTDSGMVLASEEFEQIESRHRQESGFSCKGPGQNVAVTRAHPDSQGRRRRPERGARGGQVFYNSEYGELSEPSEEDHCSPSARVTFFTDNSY
Structure (SMILES),inhibition [1] [%],inhibition [2] [%],inhibition [3] [%],inhibition [4] [%],inhibition [5] [%],inhibition [6] [%],inhibition [7] [%],inhibition [8] [%],inhibition [9] [%],inhibition [10] [%]
Nc1nccc(C#Cc2cncnc2Nc2ccc(OCc3cccc(F)c3)c(Cl)c2)n1,1.53,3.36,3.68,5.31,7.19,3.89,0.33,2.3,5.18,-0.31
CCn1c(-c2nonc2N)nc2c(C#CC(C)(C)O)nc(OCCNC)cc21,7.49,6.83,8.02,7.19,-0.49,1.76,11.6,-0.38,3.67,1.14
CS(=O)(=O)CCNCc1nc(-c2ccc3ncnc(Nc4ccc(OCc5cccc(C(F)(F)F)c5)cc4)c3c2)cs1,-0.39,1.34,3.51,3.6,4.19,3.13,2.21,0.88,8.87,1.59
Cc1ccc(Nc2ccnc(Nc3cccc(C(N)=O)c3)n2)cc1O,10.2,3.22,6.17,5.91,86.1,64,95,12.7,49.9,77.2
Cc1cc(Cl)cc2c1NC(=O)C2=NNc1ccc(S(N)(=O)=O)cc1,10.9,6.15,2.07,4.88,-4.47,1.38,1.06,-2.64,8.32,0.94
O=C(Nc1ccc(Oc2ccc3[nH]c(NC(=O)c4ccco4)nc3c2)cc1)Nc1cc(C(F)(F)F)ccc1F,6.87,0.92,1.34,-0.11,30.6,-7.79,38.1,15.4,72.8,-1.01
c1ccc(Cc2nc3ccc(Nc4ncnc5ccccc45)cc3[nH]2)cc1,1.93,2.22,1.76,5.97,5.06,0.79,2.3,4.66,5.24,1.56
c1ccc(Nc2ncc(-c3ccccc3)o2)cc1,10.2,5.96,5.42,18.1,9.89,3.79,11.7,3.76,22.9,3.46
N#Cc1cccc(Nc2nccc(-c3cnn4ncccc34)n2)c1,15.6,3.24,9.23,11.2,53.4,5.06,22.3,34.4,79.4,6.76
NS(=O)(=O)c1cccc(Nc2cc(-c3ccc(F)cc3)n[nH]2)c1,9.48,3.38,3.33,5.88,13.9,-0.78,2.02,3.25,16.6,1.7
Cc1ccc(C(=O)NC2CC2)cc1-c1ccc2[nH]ncc2c1,-2.78,-2.55,-0.76,-7.32,3.33,-0.16,1.13,-5.43,4.56,-0.87
COC(=O)c1ccc2c(c1)C(=Cc1cc(Br)c(O)c(Br)c1)C(=O)N2,11.3,5.7,17.4,13.3,4.72,1.46,9.65,2.87,16.5,5.27
NS(=O)(=O)c1ccc(NC=C2C(=O)Nc3ccc4ncsc4c32)cc1,32,4.42,6.99,52.1,87.5,63.9,102,47.5,85.5,5.49
CN(C)C(=O)O[C@@H]1CN[C@@H](C#Cc2cc3ncnc(Nc4ccc(OCc5cccc(F)c5)c(Cl)c4)c3s2)C1,5.37,4.55,3.19,1.31,-2.2,-0.2,0.49,-1.87,2.32,1.01
Cc1ccc(O)cc1Nc1ccnc2ccc(S(C)(=O)=O)cc12,7.62,4.22,2.78,8.17,-0.22,21.3,68.8,5.71,15.8,92.4
Cc1nc(-c2ccccc2)n2nc(NCCCN3CCOCC3)ncc12,8.77,3.18,3.22,6.18,1.89,2.75,2.24,1.73,10.9,1.73
Cc1cc(O)cc(C)c1/C=C/c1cncc(C(=O)N(C)C)c1,4.45,5.15,3.62,1.2,5.04,4.71,3.92,1.52,5.32,3.23

Structure (SMILES),inhibition [1] [%],inhibition [2] [%],inhibition [3] [%],inhibition [4] [%],inhibition [5] [%],inhibition [6] [%],inhibition [7] [%],inhibition [8] [%],inhibition [9] [%],inhibition [10] [%]
COc1cccc(-n2ncc3c(N/N=C/c4ccc(C)cc4)ncnc32)c1,9.51,7.38,14.2,18.3,10.3,3.28,4.5,4.53,12.9,5.39
NC(=O)c1cccc(Nc2nccc(Nc3cccc(F)c3)n2)c1,11,2.05,6.07,2.31,21.2,1.81,30.6,22.1,62.5,7.98
COc1cccc(-n2nc(C)c3c(N/N=C(\C)c4ccncc4)ncnc32)c1,2.13,-0.78,2.34,2.35,1.49,1.67,1.25,-1.96,5.8,1.21
O=C1Nc2ccccc2/C1=C/Nc1ccc2[nH]c(=O)[nH]c2c1,15.6,5.67,3.82,15.4,65.9,4.3,26.6,11.9,48.2,4.36
COc1cc(/C=N/Nc2ncnc3c2cnn3C(C)C)ccc1O,5.67,3.79,4.86,4.56,23.1,13.8,22.1,8.23,42.3,8.53
NS(=O)(=O)c1ccc(N/N=C2\C(=O)Nc3ccc(Cl)cc32)cc1,9.42,1.63,2.65,14,16.4,4.36,9.79,3.24,31.8,0.23
COC(=O)Nc1nc2cc(Oc3ccc(NC(=O)Nc4cccc(Br)c4)cc3)ccc2[nH]1,15.4,6.02,2.36,5.37,5.43,3.16,11.9,19.9,43.2,3.15
COc1cc2ncnc(Nc3ccc4c(cnn4Cc4ccccc4)c3)c2cc1OC,8.26,3.61,3.2,10.4,2.33,4.91,15,-1.86,3.16,7.78
FC(F)(F)c1ccc(-c2nn3ncccc3c2-c2ccnc(Nc3ccc4c(c3)OCCO4)n2)cc1,-0.89,0.09,-1.77,3.35,-0.25,-2.47,4.74,0.29,10.3,2.65
Cc1ccc2c(-c3ccnc(Nc4ccc5c(c4)OCCO5)n3)c(-c3ccc(C(F)(F)F)cc3)nn2n1,1.95,-2.52,2.75,4.62,-0.37,-1.78,2.51,-1.16,14.6,1.42
OCc1ccc(-c2nc(-c3ccccn3)c(-c3ccc4c(c3)OCO4)[nH]2)cc1,2.88,3.56,4.3,7.41,-0.9,1.47,-0.57,3.57,4.35,2.25
CN(C)c1cc2c(Nc3ccc4c(cnn4Cc4ccccc4)c3)ncnc2cn1,6.27,3.14,3.09,5.61,1.61,2.71,2.4,1.36,3.34,3.84
NS(=O)(=O)c1cccc(-c2cc3ccncc3cc2OCc2ccccc2)c1,5.52,3.05,4.2,7.53,-1.3,15.2,18.5,4.7,5.36,4.1
COc1ccc(-c2nn3ncccc3c2-c2ccnc(Nc3cccc(C(F)(F)F)c3)n2)cc1,3.9,1.94,0.44,5.91,-4.73,1.62,10.2,2.47,19.4,1.38
CCS(=O)(=O)c1ccc(OC)c(Nc2nccc(N(C)c3ccc4c(C)n[nH]c4c3)n2)c1,6.15,4.22,8.94,10.8,-5.27,94.8,104,5.72,32.2,39
CCS(=O)(=O)c1ccc(OC)c(Nc2ncc(-c3cccc(OC)c3)o2)c1,4.07,4.39,1.04,2.75,78.5,27.6,77.8,26.4,71.9,27.6
